The values that follow come from publication PMC3218832.

Among the targets are RELARELA (p65 homodimer) (Homo sapiens, UniProt Q04206 1-307); p50p50 homodimer (Homo sapiens, UniProt P19838 7-356); RELB subunit;p50 subunit (Homo sapiens;Homo sapiens, UniProt Q01201;P19838 120-401;7-356).
Holding throughout (experiment): protein binding microarray; high values mean tight binding
Holding throughout (conditions): dsDNA, one strand shown

The next experiment has as its target T1, p52p52 homodimer (Homo sapiens, UniProt Q00653 4-332).
T1 sequence: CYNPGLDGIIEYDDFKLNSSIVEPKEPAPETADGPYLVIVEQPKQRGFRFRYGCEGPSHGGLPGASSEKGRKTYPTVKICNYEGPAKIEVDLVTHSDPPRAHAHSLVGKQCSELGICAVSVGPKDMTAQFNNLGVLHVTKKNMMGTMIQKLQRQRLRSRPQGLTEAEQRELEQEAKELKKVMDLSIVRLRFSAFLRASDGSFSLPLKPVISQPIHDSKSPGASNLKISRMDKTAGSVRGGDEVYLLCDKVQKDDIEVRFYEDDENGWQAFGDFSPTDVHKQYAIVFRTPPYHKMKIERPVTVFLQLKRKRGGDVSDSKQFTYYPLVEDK

In experiment [1] the target is RELA (p65) subunit of heterodimer;p50 subunit (Homo sapiens;Homo sapiens, UniProt Q04206;P19838 1-307;7-356).
The target in experiment [2] is RELA (p65) subunit of heterodimer;p52 subunit (Homo sapiens;Homo sapiens, UniProt Q04206;Q00653 1-307;4-332).
For a further experiment, the target named is T2, RELB subunit;p52 subunit (Homo sapiens;Homo sapiens, UniProt Q01201;Q00653 120-401;4-332).
T2 sequence 1: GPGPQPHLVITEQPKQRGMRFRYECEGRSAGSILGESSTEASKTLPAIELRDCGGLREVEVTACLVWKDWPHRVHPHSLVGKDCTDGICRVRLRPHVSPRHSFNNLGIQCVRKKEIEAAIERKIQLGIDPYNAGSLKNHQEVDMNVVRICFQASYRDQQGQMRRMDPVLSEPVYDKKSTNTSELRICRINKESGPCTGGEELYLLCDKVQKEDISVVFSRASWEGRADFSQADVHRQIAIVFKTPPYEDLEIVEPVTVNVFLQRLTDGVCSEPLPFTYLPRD
T2 sequence 2: T1 sequence

The target of experiment [3] is C-Rel subunit;p50 subunit (Homo sapiens;Homo sapiens, UniProt Q04864;P19838 1-285;7-356).
Experiment [4] deals with T3, C-Rel subunit;p52 subunit (Homo sapiens;Homo sapiens, UniProt Q04864;Q00653 1-285;4-332).
T3 sequence 1: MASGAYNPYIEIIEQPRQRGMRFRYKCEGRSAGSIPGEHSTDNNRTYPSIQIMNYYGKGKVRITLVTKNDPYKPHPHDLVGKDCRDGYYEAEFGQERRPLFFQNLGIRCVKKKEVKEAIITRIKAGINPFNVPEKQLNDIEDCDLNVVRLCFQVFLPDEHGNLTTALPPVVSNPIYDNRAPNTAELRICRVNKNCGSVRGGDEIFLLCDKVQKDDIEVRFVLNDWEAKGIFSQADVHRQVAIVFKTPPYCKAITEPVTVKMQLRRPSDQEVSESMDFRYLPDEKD
T3 sequence 2: T1 sequence

Chain of RELARELA (p65 homodimer) (Q04206 1-307): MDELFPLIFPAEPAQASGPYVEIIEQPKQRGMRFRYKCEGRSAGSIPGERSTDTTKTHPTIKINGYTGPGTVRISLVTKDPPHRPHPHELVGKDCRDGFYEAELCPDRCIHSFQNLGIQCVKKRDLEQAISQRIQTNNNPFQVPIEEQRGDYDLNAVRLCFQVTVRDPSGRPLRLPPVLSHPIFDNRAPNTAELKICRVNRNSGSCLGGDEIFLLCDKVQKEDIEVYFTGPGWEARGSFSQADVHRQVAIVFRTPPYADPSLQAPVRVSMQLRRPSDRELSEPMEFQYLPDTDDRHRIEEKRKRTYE
Chain of RELA (p65) subunit of heterodimer;p50 subunit (Q04206 1-307, chain 1 of 2): as the sequence (Q04206 1-307) above
Chain of RELA (p65) subunit of heterodimer;p50 subunit (P19838 7-356, chain 2 of 2): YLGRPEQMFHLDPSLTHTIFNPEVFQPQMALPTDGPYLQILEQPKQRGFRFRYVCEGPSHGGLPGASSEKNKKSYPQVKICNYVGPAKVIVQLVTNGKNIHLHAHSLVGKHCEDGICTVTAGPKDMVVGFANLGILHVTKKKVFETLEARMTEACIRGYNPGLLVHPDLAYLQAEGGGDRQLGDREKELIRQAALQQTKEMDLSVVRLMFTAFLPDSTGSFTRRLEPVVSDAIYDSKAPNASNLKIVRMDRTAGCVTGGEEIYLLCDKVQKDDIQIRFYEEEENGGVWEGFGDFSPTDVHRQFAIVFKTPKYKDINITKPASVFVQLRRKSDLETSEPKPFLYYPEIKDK
Chain of p50p50 homodimer (P19838 7-356): as the sequence (P19838 7-356, chain 2 of 2) above

CAAGAGGTCCC: the binding signal with RELARELA (p65 homodimer) was 1.23 z-score; with p50p50 homodimer it was -0.219 z-score; with p52p52 homodimer, 0.0202 z-score; in experiment [1], -0.152 z-score; in experiment [2] it was -0.417 z-score; with RELB subunit;p50 subunit it was 0.271 z-score. Further, the binding signal with RELB subunit;p52 subunit is 0.113 z-score; in experiment [3], -0.21 z-score; in [4] it was -0.201 z-score.
As to CAGAGACCCCC, the binding signal with RELARELA (p65 homodimer) is -1.05 z-score; in the experiment with p50p50 homodimer it was 0.706 z-score; with p52p52 homodimer, 0.0929 z-score; in [1] it was 0.407 z-score; in [2] it was 0.302 z-score; with RELB subunit;p50 subunit, 0.373 z-score. Further, the binding signal came out at 0.502 z-score with RELB subunit;p52 subunit, 0.323 z-score in [3] and 0.174 z-score in experiment [4].
Consider GGAGTGGCCCT, for which the binding signal with RELARELA (p65 homodimer) is -0.154 z-score; with p50p50 homodimer it was -1.1 z-score; with p52p52 homodimer, -0.562 z-score; in experiment [1] it was -0.155 z-score; in [2] it was -0.329 z-score; with RELB subunit;p50 subunit it was -0.631 z-score. For the same sequence, the binding signal was -0.334 z-score in the experiment with RELB subunit;p52 subunit, -0.305 z-score in experiment [3] and -0.0519 z-score in experiment [4].
GAATAACTCCT: the binding signal was -0.147 z-score with RELARELA (p65 homodimer); -1.37 z-score with p50p50 homodimer; -0.713 z-score in the experiment with p52p52 homodimer; -0.733 z-score in experiment [1]; -0.946 z-score in experiment [2]; -0.919 z-score with RELB subunit;p50 subunit. Besides, the binding signal with RELB subunit;p52 subunit was -0.853 z-score; in experiment [3] it was -0.82 z-score; in experiment [4], -0.791 z-score.
Regarding AGAATCCCCCC, the binding signal in the experiment with RELARELA (p65 homodimer) turned out to be 1.06 z-score; in the experiment with p50p50 homodimer, 1.63 z-score; with p52p52 homodimer it was 2.16 z-score; in [1] it was 2.66 z-score; in experiment [2], 2.29 z-score; with RELB subunit;p50 subunit, 2.64 z-score. Further, the figures for the binding signal (with RELB subunit;p52 subunit; in experiment [3]; in experiment [4]) were 2.51 z-score, 1.9 z-score and 2.21 z-score, respectively.
As to CGATAGCTCCT, the binding signal was -0.609 z-score in the experiment with RELARELA (p65 homodimer); -1.63 z-score in the experiment with p50p50 homodimer; -0.796 z-score in the experiment with p52p52 homodimer; -1.07 z-score in experiment [1]; -1.04 z-score in experiment [2]; -1.34 z-score with RELB subunit;p50 subunit. The binding signal with RELB subunit;p52 subunit was -1 z-score; in [3], -1.65 z-score; in [4] it was -1.09 z-score.
GGGTGTGTCCC: the binding signal in the experiment with RELARELA (p65 homodimer) was found to be 0.547 z-score; in the experiment with p50p50 homodimer it was 0.331 z-score; with p52p52 homodimer, 1.38 z-score; in experiment [1] it was 0.647 z-score; in [2], 1.02 z-score; with RELB subunit;p50 subunit, 0.42 z-score. Further, the binding signal with RELB subunit;p52 subunit was 0.593 z-score; in [3], 0.648 z-score; in experiment [4], 0.813 z-score.
As for CGAAGATCCCC, the binding signal with RELARELA (p65 homodimer) was -0.0141 z-score; with p50p50 homodimer, 0.983 z-score; in the experiment with p52p52 homodimer, 1.06 z-score; in experiment [1], 1.41 z-score; in experiment [2], 1.15 z-score; with RELB subunit;p50 subunit, 1.5 z-score. In addition, the binding signal with RELB subunit;p52 subunit is 1.11 z-score; in experiment [3], 1.04 z-score; in experiment [4], 1.05 z-score.
As for CGAGACGCCCC, the binding signal is -0.513 z-score with RELARELA (p65 homodimer); 0.148 z-score with p50p50 homodimer; -0.0437 z-score with p52p52 homodimer; 0.0369 z-score in [1]; -0.155 z-score in [2]; 0.237 z-score in the experiment with RELB subunit;p50 subunit. Also, the binding signal with RELB subunit;p52 subunit is 0.231 z-score; in [3], 0.27 z-score; in [4], -0.0784 z-score.
On to CAGTGAACCCC, for which the binding signal was -0.0364 z-score with RELARELA (p65 homodimer); -0.483 z-score with p50p50 homodimer; -0.201 z-score with p52p52 homodimer; -0.227 z-score in [1]; -0.346 z-score in experiment [2]; -0.298 z-score with RELB subunit;p50 subunit. The binding signal with RELB subunit;p52 subunit is -0.205 z-score; in [3], -0.189 z-score; in experiment [4] it was -0.119 z-score.
On to GGATACCCCCC, for which the binding signal with RELARELA (p65 homodimer) is 0.633 z-score; with p50p50 homodimer it was 1.23 z-score; with p52p52 homodimer, 1.22 z-score; in experiment [1], 1.77 z-score; in [2] it was 1.48 z-score; in the experiment with RELB subunit;p50 subunit it was 1.06 z-score. Further, the binding signal with RELB subunit;p52 subunit came out at 1.52 z-score; in experiment [3], 1.14 z-score; in experiment [4], 1.54 z-score.
For CGGTAACTCCC, the binding signal is 1.08 z-score with RELARELA (p65 homodimer); 0.598 z-score in the experiment with p50p50 homodimer; 1.03 z-score with p52p52 homodimer; 0.774 z-score in [1]; 0.795 z-score in [2]; 0.459 z-score with RELB subunit;p50 subunit. Besides, the binding signal with RELB subunit;p52 subunit was found to be 1.02 z-score; in experiment [3], 0.555 z-score; in [4] it was 0.833 z-score.
As for GAGGAGCTCCT, the binding signal with RELARELA (p65 homodimer) is -0.566 z-score; with p50p50 homodimer, -1.81 z-score; with p52p52 homodimer, -0.78 z-score; in [1], -1.13 z-score; in experiment [2], -0.927 z-score; with RELB subunit;p50 subunit it was -1.05 z-score. Further, the binding signal in the experiment with RELB subunit;p52 subunit is -1.06 z-score; in [3], -1.73 z-score; in experiment [4], -0.927 z-score.
As for GGAAACTCCCC, the binding signal was determined as 3.23 z-score with RELARELA (p65 homodimer); 1.08 z-score with p50p50 homodimer; 2.01 z-score with p52p52 homodimer; 2.39 z-score in [1]; 2.23 z-score in experiment [2]; 1.32 z-score with RELB subunit;p50 subunit. Further, the binding signal with RELB subunit;p52 subunit was 2.1 z-score; in experiment [3], 2.15 z-score; in [4] it was 2.63 z-score.
As to GGATACTTCCT, the binding signal in the experiment with RELARELA (p65 homodimer) is 0.213 z-score; in the experiment with p50p50 homodimer, -1.36 z-score; with p52p52 homodimer, -0.625 z-score; in experiment [1] it was -0.647 z-score; in experiment [2] it was -0.831 z-score; with RELB subunit;p50 subunit it was -1.14 z-score. Further, the binding signal with RELB subunit;p52 subunit is -0.942 z-score; in [3], -1.04 z-score; in experiment [4], -0.591 z-score.
